About 1,700 (74%) of roughly 2,300 compounds were called active. The rule behind the calls is not given here. So high a share suggests a set chosen from earlier hits. This is one part of the list. A call without a number means that no potency is given here. Potency and affinity values are given separately.
Experiment: Mycobacterium tuberculosis H37Rv growth inhibition, no glycerol, confirmatory dose response (AID 449764);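 note: growth read after 7 days of incubation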
Conditions: series mostly up to 100 µM

Question: Which outcome does the source give for `O=C(CCCC(=O)OCC(=O)c1cccs1)Nc1ccc(Oc2ccccc2)cc1` here?
Answer: The outcome was “inactive”.

Question: For `COc1ccc(N2COC3c4cccc5cccc(c45)C32)cc1` (stereo unspecified), which outcome is on record?
Answer: The outcome was “inactive”.

Question: For `Brc1ccc(-c2ccc(/C=N/Nc3nncc(-c4ccccc4)n3)o2)cc1`, which outcome is on record?
Answer: The outcome was “inactive”.

Question: Which outcome does the source give for `Cn1nnc(NC(=S)NC(=O)c2ccc(-c3ccc(Br)cc3)o2)n1` here?
Answer: Its outcome is “inactive”.

Question: For `Cc1ccc(N/C=C2\C(=O)C3(C)CCC2C3(C)C)cc1C` (stereo unspecified), which outcome is on record?
Answer: The outcome was “inactive”.

Question: With `Cc1cc(C(=O)N/N=C/c2ccc(-c3ccc([N+](=O)[O-])cc3Cl)o2)n[nH]1` as the compound, how does the outcome read?
Answer: The outcome was “inactive”.

Question: Which outcome does the source give for `Cc1ccc(-c2cc(C(F)(F)F)n3nc(C(=O)NCCCn4ccnc4)cc3n2)cc1C` here?
Answer: Its outcome is “inactive”.

Question: With `CCOC(=O)/C(=N\Nc1ccc(Br)cc1)N1CC(C)OC(C)C1` (stereo unspecified) as the compound, how does the outcome read?
Answer: The outcome was “inactive”.

Question: With `C=CCn1c(=O)/c(=C/c2ccc(Cl)cc2)s/c1=C(/C#N)c1nnc2n1CCCCC2` as the compound, how does the outcome read?
Answer: The outcome was “inactive”.

Question: With `Nc1ccc2c(c1)oc1ccccc12` as the compound, how does the outcome read?
Answer: Its outcome is “inactive”.

Question: With `CCOC(=O)NNc1ccccc1` as the compound, how does the outcome read?
Answer: The outcome was “inactive”.

Question: With `CC1(CCc2ccccc2)NC(=S)N(c2ccc(Cl)cc2)N1` (stereo unspecified) as the compound, how does the outcome read?
Answer: The outcome was “inactive”.

Question: For `Cn1c(=O)c2[nH]c(-c3ccc(S(=O)(=O)O)cc3)nc2n(C)c1=O`, which outcome is on record?
Answer: The outcome was “inactive”.

Question: With `Nc1ccc(Oc2ccc3c(c2)OCO3)cc1` as the compound, how does the outcome read?
Answer: The outcome was “inactive”.

Question: For `COc1ccc(NC2=C(C(C)=O)C(c3ccc4c(c3)OCO4)C(C(C)=O)C(C)(O)C2)cc1` (stereo unspecified), which outcome is on record?
Answer: Its outcome is “inactive”.

Question: With `Nc1ccc2c(c1)nnn2-c1ccccc1` as the compound, how does the outcome read?
Answer: Its outcome is “inactive”.

Question: Which outcome does the source give for `O=S(=O)(Nc1ccn(-c2ccccc2)n1)c1ccc(Br)cc1` here?
Answer: Its outcome is “inactive”.

Question: With `Cc1ccc(S(=O)(=O)c2nc(Nc3nccs3)sc2Cl)cc1` as the compound, how does the outcome read?
Answer: Its outcome is “inactive”.

Question: With `O=C(CSc1nc2cc(Cl)ccc2o1)c1cccs1` as the compound, how does the outcome read?
Answer: The outcome was “inactive”.

Question: Which outcome does the source give for `COC12C(COC(N)=O)C3=C(C(=O)C(C)=C(N)C3=O)N1CC1C2N1C` (stereo unspecified) here?
Answer: Its outcome is “inactive”.

Question: For `Oc1ccc(Br)cc1/C=N/Nc1nc(N2CCCCC2)nc(N2CCOCC2)n1`, which outcome is on record?
Answer: Its outcome is “inactive”.

Question: With `Nc1ccc(CCc2ccc(N)cc2)cc1` as the compound, how does the outcome read?
Answer: Its outcome is “inactive”.

Question: For `COc1cc(/C=N/N(C)c2ccccc2)cc(Cl)c1O`, which outcome is on record?
Answer: The outcome was “inactive”.

Question: With `COc1cc2c(-c3ccc4[nH]ccc4c3)c(-c3ccc(C#N)cc3)oc(=O)c2cc1OC` as the compound, how does the outcome read?
Answer: Its outcome is “inactive”.

Question: For `O=[N+]([O-])c1ccc(-c2ccc(/C=N/c3c(-c4ccco4)nc4ccccn34)o2)cc1`, which outcome is on record?
Answer: Its outcome is “inactive”.

Question: For `O=C1NC(=O)/C(=C/c2ccc(-c3cccc([N+](=O)[O-])c3)o2)S1`, which outcome is on record?
Answer: Its outcome is “inactive”.

Question: With `O=[N+]([O-])c1ccc(-c2csc(NN=C3CCCC3)n2)cc1` as the compound, how does the outcome read?
Answer: Its outcome is “inactive”.

Question: For `Nc1c(C(=O)Nc2ccc(Br)cc2)sc2nc(-c3ccco3)ccc12`, which outcome is on record?
Answer: Its outcome is “inactive”.

Question: Which outcome does the source give for `CCCCn1cnc2cc(NCc3cccc(OC)c3O)ccc21` here?
Answer: The outcome was “inactive”.

Question: Which outcome does the source give for `COc1ccc(NC(C#N)c2ccc(OC)cc2)cc1` (stereo unspecified) here?
Answer: Its outcome is “inactive”.

Question: With `Nc1ccn([C@@H]2O[C@H](CO)[C@@H](O)C2O)c(=O)n1` (stereo partly specified) as the compound, how does the outcome read?
Answer: The outcome was “inactive”.

— PubChem BioAssay AID449764 (Southern Research Specialized Biocontainment Screening …, 2010)
